# Screening results as filed in PubChem BioAssay.
# An excerpt weighted towards active compounds, which were near 7.7% of everything screened.
# FMDV antiviral: High Throughput Screening for Foot and Mouth Disease Virus Antivirals | FMDV antiviral cell-based qHTS | Potency, µM (highest dose often 57.9 µM), actives largely listed as inhibitors | actives 1.2% (n = 410,000) | AID 1159524, 2015; calls by dose curve; tested in HEK293T cells; further: read-out not given here; nearly all actives have a fitted effect of over 45% in size
# HCMV antiviral: qHTS Assay for inhibitors of the human cytomegalovirus (HCMV) | HFF cells, HCMV-luciferase reporter, 72 h; active compounds read low | activity change, negative = inhibition, % at 57.5 µM | actives 4.5% (n = 410,000) | AID 1259415, 2018; in the data active means activity change below about -60%; inconclusive means no clear call, values can overlap the other calls; inactive means above about -39%
#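 HFF cells seeded 16 h at 37C, treated with compounds, infected with luciferase-reporter HCMV at MOI 1 PFU/cell; luciferase read at 72 h post infection, normalized to buffer-only and Salinomycin controls.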
# Sm TGR block: qHTS Assay for the Inhibitors of Schistosoma Mansoni Peroxiredoxins; Schistosoma mansoni thioredoxin glutathione reductase (TGR), Q962Y6; Potency, µM (doses to about 114 µM), hits mostly inhibitors; actives 3% (n = 360,000); purified TGR, DTNB reduction, TNB absorbance 405 nm; further: nearly all actives have a fitted effect of over 60% in size
#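 TGR 20 nM + NADPH 100 uM (dispensed conc.), cpd preinc 15 min RT; start with NADPH (500 uM addition) then DTNB (15 mM addition). Kinetic TNB absorbance, 405 nm filter. Four-parameter Hill fit across titration.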
# FBPA Giardia inh: qHTS Assay for Inhibitors of Fructose-1,6-bisphosphate Aldolase from Giardia Lamblia | A8B2U2 | purified Giardia FBPA | Potency, µM (top dose mostly 59.6 µM), most hits filed as inhibitors | actives 0.71% (n = 290,000) | AID 2451, 2010; further: nearly all actives have a fitted effect of over 55% in size
# Target sequence (A8B2U2 whole entry, looked up): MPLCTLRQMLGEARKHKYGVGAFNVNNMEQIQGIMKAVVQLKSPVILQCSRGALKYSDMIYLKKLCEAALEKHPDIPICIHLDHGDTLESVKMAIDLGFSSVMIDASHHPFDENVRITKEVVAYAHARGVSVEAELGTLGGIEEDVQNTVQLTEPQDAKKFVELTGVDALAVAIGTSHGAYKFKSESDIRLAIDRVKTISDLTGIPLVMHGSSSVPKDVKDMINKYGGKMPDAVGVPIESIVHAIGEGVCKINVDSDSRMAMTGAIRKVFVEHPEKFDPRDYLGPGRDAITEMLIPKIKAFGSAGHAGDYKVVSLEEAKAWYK
#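 40 nM FBPA preincubated 10 min at RT with compound (up to 57.5 uM final), then substrate plus GAPDH/TPI/NAD/arsenate coupling and diaphorase/resazurin added. Fluorescence read after 20 min at RT, 525/598 nm.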
# RE007 growth inh: qHTS Assay for Inhibitors of the HIV-1 protein Vpr; S. pombe RE007 Vpr strain, BacTiter-Glo ATP luminescence, 24 h; Potency, µM (top dose mostly 92.2 µM), hits mostly inhibitors; actives 0.21% (n = 360,000); active means well fitted falling curve with a large enough effect; inconclusive means small, poorly fitted or top-dose-only effect; inactive means no such curve, though single readings can be large or run the other way; further: nearly all actives have a fitted effect of over 50% in size
#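 Fission yeast strain RE007, carrying one chromosomally integrated HIV-1 vpr copy, was seeded at OD 0.01 in PMG+AL medium with 23 nL pinned compound. After 24 h at 30 °C and 99% humidity, viability was read by BacTiter-Glo luminescence.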
# Tb PYK inh: qHTS of Trypanosoma Brucei Inhibitors; TbPYK enzyme, Kinase-Glo Plus ATP luminescence, 45 min; Potency, µM (doses to about 76.8 µM), usual class: inhibitors; actives 0.12% (n = 410,000); further: nearly all actives have a fitted effect of over 50% in size
#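 Enzyme and substrate buffer are dispensed first and compound is pin-transferred. ADP at 130 uM final then starts the reaction, which runs 45 min at room temperature. Detection reagent is added for 10 min before luminescence is imaged.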
# Hits are given with their value; n = inactive; u = inconclusive; x = no result shown; [ ] = dose if it differs, or a comment. Unless noted, the call rests on the fitted dose curve; in most records, active means well fitted curve in the direction sought with a large enough effect; inconclusive means small, poorly fitted or top-dose-only effect, or another doubt; inactive means no such curve, though single readings can be large; an effect the other way counts as inactive or inconclusive.
SMILES,FMDV antiviral,HCMV antiviral,Sm TGR block,FBPA Giardia inh,RE007 growth inh,Tb PYK inh
O=C(N/N=C/c1ccccn1)c1ccc([N+](=O)[O-])cc1,n,n,n,u,n,n
Cc1ccc(OCC(=O)NCC2(N3CCOCC3)CCCCC2)cc1C,n,-60,n,x,x,n
Cc1cc(C)c2sc(NNC(=O)c3ccc(S(=O)(=O)N4CCc5ccccc5C4)cc3)nc2c1,u,-106,n,u,n,n
Cc1cc(C)c(C(=O)CC(=O)c2ccccc2Cl)c(O)c1,n,-70,n,n,u,n
CCn1c(=O)c2cc(C(=O)NCCC(C)C)sc2c2ccccc21,n,n,n,n,n,n
CN(C)c1ncc(/C=C2/C(=O)NC(=S)N(C3CCCCC3)C2=O)cn1,x,x,x,n,x,x
COc1cccc(CNc2ccc([N+](=O)[O-])cc2C)c1,n,n,x,n,n,n
Cc1oc(-c2ccc(Cl)cc2)nc1CS(=O)CC(=O)NC1CCCCC1 (stereo not given),n,n,11µM,x,n,n
Cc1ccc(-c2cn3cccnc3n2)cc1NC(=O)Cc1ccccc1,n,n,u,x,x,n
COc1cccc(-c2cc3c(Nc4cc(OC)c(OC)c(OC)c4)nccc3[nH]2)c1,x,n,x,x,x,x
CC(C)CN(CC(C)C)c1nnc(NC(=O)Nc2cccc(C(F)(F)F)c2)s1,u,n,n,x,x,n
Cc1cccc(C)c1NC(=O)c1nc(S(=O)(=O)Cc2ccccc2)ncc1Cl,28µM,-100,13µM,x,n,n
O=C1[C@H]2[C@H]3[C@H](O)[C@H](O)C/C(=N/OC[C@@H](O)COCc4ccco4)[C@@H]3CC[C@@H]2C(=O)N1Cc1ccccc1,x,x,x,n[12.9 µM],x,x
CO[C@@H]1COC(=O)[C@@H](CCSC)NC(=O)C/C=C\[C@@H](C)COC(=O)CCC[C@H]1C,x,x,x,n[12.9 µM],x,x
COc1cccc(CNC(=O)Cn2c(=O)n3nc(-c4cccc(F)c4)nc3c3ccccc32)c1,n,n,n,x,x,n
O=C(Nc1ccc(S(=O)(=O)Nc2ccc(F)cc2)cc1)c1ccc(CN2CCOCC2)cc1,u,-65,n,n,n,n
Cc1cc(C)c2nc(NNC(=O)c3ccc(S(=O)(=O)N4CCc5ccccc5C4)cc3)sc2c1,n,-97,n,u,n,n
CC(=O)N1CCc2c(sc(NC(=O)C3CCCN3S(=O)(=O)c3cccs3)c2C(N)=O)C1 (stereo not given),28µM,n,n,x,n,n
COc1ccc(/C=N/NC(=O)CNC(=O)/C=C/c2ccco2)cc1OC,n,n,25µM,n,n,n
Cc1ccc(NN2C(=O)C=CC2=O)cc1,n,n,n,n,n,n
O=C(Nc1ccccc1C(=O)Nc1ccccc1C(=O)O)c1ccccc1,n,-60.2,n,n,n,n
COCCN=C1N[C@@H](c2cccc(C(F)(F)F)c2)C(C(=O)OC)=C(C)N1Cc1ccccc1,n,n,n,n,n,n
COc1ccc(C(=O)O/N=C(\N)c2ccc(OC)c(OC)c2)c(OC)c1,n,x,n,n,n,n
CCn1c(SCC(=O)N/N=C/C=C/c2ccco2)nnc1-c1ccc(OC)cc1,n,u,31.6µM,u,n,n
Cc1ccccc1NC(=O)Cn1nc(-c2ccc(F)cc2)c2cnc3ccccc3c21,n,n,n,x,x,n
SMILES,FMDV antiviral,HCMV antiviral,Sm TGR block,FBPA Giardia inh,RE007 growth inh,Tb PYK inh
CC(C)CC(O)(c1ccccc1)C(CN1CCOCC1)c1ccccc1 (stereo not given),n,u,n,n,n,n
COc1ccccc1CNC(=O)c1cc2c(=O)n(Cc3cccs3)ccc2nc1C,n,n,n,x,x,n
CCN1CCN(CC(=O)Nc2ccc(C)c(Br)c2)CC1,n,n,n,u,n,n
CC(C)NC(=O)[C@@H]1C[C@@H](Sc2nc3ccccc3[nH]2)CN1C1Cc2ccccc2C1,n,x,x,x,x,x
Cc1ccc(C(=O)c2oc3ccccc3c2NC(=O)c2cc(-c3cc(C)ccc3O)n[nH]2)cc1,n,-63,n,n,n,n
CCOc1cc(CNCCO)cc(Br)c1OCc1ccc(Cl)cc1,u,-99,n,n,n,n
CCc1ccc(-c2nn(CC(=O)NC3CCCCC3)c3c2cnc2ccc(OC)cc23)cc1,n,n,n,x,x,n
